Tgondii IFNg: T. gondii growth inhibition with IFN-gamma, primary screen, cell-based; Toxoplasma gondii growth in IFN-gamma-treated host cells; active compounds read low; activity change, negative = inhibition, % (test concentration not listed); 69,000 tested, 3.8% active; AID 1259416, 2018; in the data active = activity change below about -70%, passing the limit was not always enough;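 note: host cells are HeLa cells infected with Toxoplasma gondii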
Of the large screens only hits and unclear results are named; the others gave an inactive call; ! = not active in a repeat. The sample as a whole holds a higher share of hits than the screen did.

Cc1ccc(-c2nnc(-c3nc(NCCCN4CCc5ccccc5C4)c4ccccc4n3)o2)cc1	Tgondii IFNg -118
Cc1ccc(S(=O)(=O)N2CCc3onc(COCC4CC4)c3C2)cc1F	none
CC(C)(C)CC(C)(C)c1ccc(OCCOCC[N+](C)(C)Cc2ccccc2)cc1	Tgondii IFNg -78.0!
COc1ccccc1CNC(=O)c1cc2cc(S(=O)(=O)N(C)C)ccc2n1Cc1ccncc1	none
CN1c2ccsc2-c2nc(SCc3ccc(Cl)cc3)ncc2S1(=O)=O	Tgondii IFNg -85
COc1cc2c(cc1OC)C(c1cc3cc4c(cc3[nH]c1=O)OCO4)NCC2 (centres undefined)	none
O=C(COc1cccc(-n2cnnc2)c1)N1CCOCC1	Tgondii IFNg -85.2
Cc1ccc(S(=O)(=O)N(C)C[C@H]2OCCCC[C@H](C)Oc3ccc(NC(=O)c4ccncc4)cc3C(=O)N([C@H](C)CO)C[C@@H]2C)cc1	none
Cc1ccc(NC(=O)CCNS(=O)(=O)c2ccccc2)c(C(=O)c2ccccc2)c1	none
O=C(C1CCN(C2CCNCC2)CC1)N1CCOCC1	none
CCOc1ccc(C2c3[nH]c4ccccc4c3CCN2C(=O)c2ccc(F)cc2)cc1 (centres undefined)	Tgondii IFNg -89
CCCCC(CC)CNC(=O)CCCCCN1C(=O)c2ccccc2C1=O (centres undefined)	none
Cc1cccc(-c2nc(C)c(CCNC(=O)C(=O)Nc3c(C)cccc3C)s2)c1	none
COc1cccc(S(=O)(=O)N(C)C[C@@H]2OCc3ccccc3-c3c(n(C)c4ccccc34)C(=O)N([C@H](C)CO)C[C@@H]2C)c1	none
COc1cccc(-c2nc3c(s2)CN(C(=O)Nc2ccc(Cl)cc2)CC3)c1	Tgondii IFNg -92
COc1cc(OC)c(NC(=O)Nc2ccc(-c3nc(-c4ccccc4)co3)cc2)cc1Cl	Tgondii IFNg -85
Cc1c(C(=O)N2CCCCC2)oc2ccc3c(c12)C(O)CC1(CCCCC1)O3 (centres undefined)	Tgondii IFNg -111.8
C=CCNC(=O)c1ccc(-c2cnc3ccccc3c2)o1	Tgondii IFNg -82.2
C=CCO[C@@H]1CCN(Cc2nccn2C)[C@H]1Cc1cccnc1	none
Cc1ccc(CN2CCc3ncnc(C4CC4)c3CC2)o1	none
CC(C)Nc1nc2c(c(N(C)C)n1)CCN(C(=O)c1ccn[nH]1)CC2	none
CC(C)N1CC2CCCC(C1)C2CC(=O)NCc1ccco1 (centres undefined)	none
COc1ccc(-c2[nH]ncc2CN2CCN(C)CC2)cc1	none
c1ccc(CSc2nccc(-c3ccc4c(c3)CCO4)n2)cc1	Tgondii IFNg -81
Cc1cnc(-c2nnc(NCC3CCCO3)s2)cn1 (centres undefined)	none
COCC1CN(C(=O)c2ccc3c(c2)OCO3)Cc2cncn2C1 (centres undefined)	none
Cc1nc(C2COCCN2C(=O)c2cnoc2)cs1 (centres undefined)	none
COc1ccc(CCNC(=O)CC2Nc3c4ccccc4nc(=S)n3C2=O)cc1OC (centres undefined)	none
O=S(=O)(Cc1noc(-c2ccsc2)n1)c1ccccn1	none
CCN1CCC2(CN(CCOC)CC23CCN(S(=O)(=O)c2cccs2)CC3)C1=O (centres undefined)	none
COc1ccc(C(=O)N2CCc3c([nH]c4ccccc34)C2c2cccnc2)cc1OC (centres undefined)	none
COc1c(F)cc(-c2cccc(NC(C)=O)c2)cc1F	none
CCN1Cc2ccccc2CC1C(=O)NCCSc1nnnn1C (centres undefined)	none
COc1cccc(CC2(CO)CCN(C(=O)c3cc4cc(F)ccc4[nH]3)CC2)c1	none
CCCS(=O)c1ccc2nc(NC(=O)OC)[nH]c2c1 (centres undefined)	none
Cc1nn(Cc2nc(-c3ccc(NC(=O)c4cccc(F)c4)cc3)oc2C)c(C)c1C	none
CCCCCOC(=O)Nc1ccc(S(=O)(=O)Nc2ccc(Br)cc2)cc1	Tgondii IFNg -87
CC(Cn1cncn1)C(=O)Nc1ccccc1C(=O)N1CCCCCC1 (centres undefined)	none
COC(=O)c1sc2ccccc2c1Cl	none
C[C@H](CO)N1C[C@H](C)[C@H](CN(C)C(=O)c2ccncc2)OCCCC[C@H](C)Oc2ccc(NS(=O)(=O)c3cccs3)cc2C1=O	none
Cc1ccc(S(=O)(=O)Nc2ccc3c(c2)C(=O)N([C@@H](C)CO)C[C@H](C)[C@H](CN(C)S(=O)(=O)c2cccs2)OCCCC[C@H](C)O3)cc1	Tgondii IFNg -107.2
Cc1ccc(C(=O)N(C)CC2Cc3ccccc3O2)cc1NC(=O)C1CC1 (centres undefined)	none
Cc1noc(C)c1NC(=O)Nc1ccc2c(c1)C(=O)N([C@@H](C)CO)C[C@H](C)[C@@H](CN(C)S(=O)(=O)c1cccs1)OCCCC[C@@H](C)O2	none
COCCN=C1Nc2ncccc2NC12CCN(C(=O)c1sccc1C)CC2	none
CCOc1ccccc1NS(=O)(=O)c1cccs1	none
O=C(Nc1ccc(OC(F)(F)F)cc1)c1cscc1Sc1ccc(Cl)cc1	none
Cc1cc(C)cc(NC(=O)c2c(O)c3cccnc3n(-c3ccc(F)cc3)c2=O)c1	none
CS(=O)(=O)N1C[C@H]2COC[C@@H](CC(=O)Nc3cccnc3)[C@H]2C1	none
CCCN(CC)C(=O)c1cc2c(c3ccccc3n2C(C)C)n1C(=O)N(C)C	none
COCCN1CCN(C)C2(CCN(Cc3nccn3C)CC2)C1=O	none
CN(C)CCN1CCC2(CC1)CN(c1ncccn1)Cc1ccccc12	none
Cc1cc(CN2CCN(c3c(Br)cnc4nc(-c5ccc(N6CCN(C)CC6)cc5)[nH]c34)CC2)no1	Tgondii IFNg -74
CC(C)(C)c1ccc(-c2nnc(SCc3ccccc3Cl)o2)cc1	none

Assay outcomes from PubChem.
